ST2 IL33 inh – inhibitors of human ST2 (IL1RL1) binding to IL-33, primary screen, biochemical, AlphaLISA | Interleukin-1 receptor-like 1 (Homo sapiens), Q01638 | AlphaLISA ST2-Fc/biotin-IL-33 interaction, 1 h | inhibition, % for hits at 17 µM | 78,000 tested, 2.3% active | AID 1259354, 2018; in the data active = inhibition above about 30%
Target sequence (Q01638 whole entry, looked up): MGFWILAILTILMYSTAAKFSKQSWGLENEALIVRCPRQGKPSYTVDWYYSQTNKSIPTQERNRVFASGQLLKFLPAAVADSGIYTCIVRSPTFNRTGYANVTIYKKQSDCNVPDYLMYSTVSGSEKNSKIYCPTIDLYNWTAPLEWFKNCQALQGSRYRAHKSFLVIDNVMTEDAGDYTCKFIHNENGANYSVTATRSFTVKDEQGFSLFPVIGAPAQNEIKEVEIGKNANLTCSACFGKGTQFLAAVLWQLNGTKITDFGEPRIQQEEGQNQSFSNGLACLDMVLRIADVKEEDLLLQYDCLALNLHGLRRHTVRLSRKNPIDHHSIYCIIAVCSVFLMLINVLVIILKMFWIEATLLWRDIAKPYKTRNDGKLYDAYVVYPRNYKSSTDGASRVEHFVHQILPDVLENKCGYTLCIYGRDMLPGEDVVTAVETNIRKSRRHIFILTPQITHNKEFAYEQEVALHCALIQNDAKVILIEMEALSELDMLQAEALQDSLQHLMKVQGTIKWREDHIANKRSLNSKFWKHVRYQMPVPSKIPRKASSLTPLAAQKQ
Large screens that a line does not name were inactive. The entries come from a sample that favours hits as a whole.

CC1CCCC(C)N1S(=O)(=O)c1ccc(N)cc1 (configuration not stated)	none
COc1cc(OC)c(C2C(C(=O)Nc3ccc(C)cc3C)=C(C)Nc3nnnn32)cc1OC (configuration not stated)	none
O=C(NCC1CCCO1)c1sc2cccc(Cl)c2c1Cl (configuration not stated)	none
CCOC(=O)C1(CCOc2ccccc2)CCN(Cc2cccc(C)n2)CC1	ST2 IL33 inh 83.0%
COc1ccc(OC)c(NC(=O)C2CCCN(S(=O)(=O)c3cnc[nH]3)C2)c1 (configuration not stated)	none
C=CCc1cccc(C=Nc2c(C)n(C)n(-c3ccccc3)c2=O)c1OC	none
O=C(Nc1ccc(C(=O)N2CCN(c3ccc(F)cc3)CC2)cc1)C1CCCO1 (configuration not stated)	none
O=C(C1CC1)N1CCc2cc(S(=O)(=O)NCc3ccc(F)cc3)ccc21	none
Cn1c(=O)c2c(nc(SCC(=O)Nc3ccc4c(c3)OCO4)n2Cc2ccccc2)n(C)c1=O	none
CC(=O)Oc1ccc2c(=O)c(Oc3ccccc3)coc2c1C	none
COc1ccc(-c2nc(SCC(=O)N3CCCCCC3)c3c(=O)n(C)c(=O)n(C)c3n2)cc1	none
COc1ccc(-c2nc3s/c(=C\c4cc(C)c(O)c(C)c4)c(=O)n3n2)cc1	ST2 IL33 inh 36.0%
O=C(NCCC1=CCCCC1)C1CCC(Cn2c(=O)[nH]c3ccsc3c2=O)CC1 (configuration not stated)	none
CCc1ccccc1NC(=O)c1cc2ccccc2o1	none
CC1=N/C(=C\c2ccc(Br)cc2)C(=O)O1	none
O=C(Nc1ccc(F)c(Cl)c1)c1cnc(N2CCN(c3ccccn3)CC2)c2ccccc12	none
COc1ccc(S(=O)(=O)N=C2C=CC(=O)c3ccccc32)cc1	ST2 IL33 inh 39.0%
Cc1ccc(C)c(NC(=O)CC(=O)N(C)C(C)c2ccncn2)c1 (configuration not stated)	none
COc1cc(C2CC(=O)Nc3ccc4ccccc4c32)cc(OC)c1O (configuration not stated)	none
NS(=O)(=O)c1ccc(Nc2nc(-c3ccccn3)cs2)cc1	none
COc1cccc(N2CC(NC(=O)C3CCCCC3)CC2=O)c1 (configuration not stated)	none
Cc1ccc2nc(-c3cc(N=Cc4cccc([N+](=O)[O-])c4O)ccc3O)[nH]c2c1	ST2 IL33 inh 36%
O=S(=O)(Cc1noc([C@@H]2C[C@@H](O)CN2Cc2cc3ccccc3o2)n1)c1ccc(F)cc1	none
COc1cccc(/C=C2/C(=O)NN(c3ccc(C)c(Cl)c3)C2=O)c1OCC#N	none
Cn1c(CN2C[C@H](O)C[C@H]2c2nc(-c3ccccc3)no2)nc2ccccc21	none
O=[N+]([O-])c1cccc(C=Nc2ccc(F)cc2)c1O	none
CC1(C)C[C@H](NCc2ccc(CO)o2)[C@@]2(CCC(=O)NCCN3CCOCC3)CC[C@](C)(O)C[C@@H]12	none
CCOC(=O)C1(CCOc2ccccc2)CCN(S(=O)(=O)c2ccc(C)s2)CC1	none
CCNC(=O)c1c(NC(=O)C(C)Cn2nc(C)nc2C)sc2c1CCCC2 (configuration not stated)	none
O=C(COc1ccc2c3c(c(=O)oc2c1)CCC3)c1ccccc1	none
OCCCn1c(-c2ccccc2)csc1=Nc1ccccc1	ST2 IL33 inh 61.0%
CCOC(=O)COc1ccc2oc(C)c(C(=O)OCC)c2c1	none
Cc1[nH]c2ccccc2c1SCCNC(=O)C(C)(C)Oc1ccc(Cl)cc1	none
CSc1nc(C(=O)NC2CCCN(c3nc4ccccc4s3)C2)cs1 (configuration not stated)	none
CCOc1ccc(C(=O)Nc2sc3c(c2-c2nc4ccccc4s2)CCN(C(C)=O)C3)cc1	none
C=C(C)CSC1=C(C#N)C(C)(C)C(C#N)C(=O)N1 (configuration not stated)	none
Clc1cccc(CN2CCCCCC2)c1	none
CS(=O)(=O)N(Cc1ccccc1Cl)c1ccc(C(=O)Nc2ccccc2F)cc1	none
O=C(COc1ccccc1)Nc1nc(-c2ccccc2)cs1	none
Cc1cc(C)c(NS(=O)(=O)Cc2ccccc2)c(C)c1	none
N#Cc1c(NC(=O)CN2C(=O)c3ccccc3C2=O)sc2c1CCCCC2	none
Cn1c(=O)cc(SCC(=O)NCc2cccs2)c2ccccc21	none
C#CCN(C)C(=O)c1ccc(OCC(N)=O)cc1	none
CCOC(=O)c1nn(CCc2scnc2C)c2c1CN(C(=O)c1scc3c1CCCC3)CC2	none
CC(C)NC(=O)CCS(=O)(=O)c1cccc2nonc12	none
COc1ccc(-c2csc(/C(C#N)=C\c3ccc(OC)o3)n2)cc1	ST2 IL33 inh 49%
CCSC1=C(C#N)C(c2ccc(C(C)C)cc2)CC(=O)N1 (configuration not stated)	none
O=C1OC(c2ccccc2)=C/C1=C\c1c(Cl)cccc1Cl	ST2 IL33 inh 46.0%
O=C(Nc1ccc(Cl)c(Cl)c1)c1cnc2n(c1=O)CCS2	ST2 IL33 inh 32%
CCOc1ccc(S(=O)(=O)N2CCSC2c2ccc(OC)c([N+](=O)[O-])c2)cc1 (configuration not stated)	none
COc1ccccc1NC1=CC(=NS(=O)(=O)c2ccc(C)cc2)c2ccccc2C1=O	ST2 IL33 inh 94.0%
CC(C)c1cc(C(=O)NC(Cn2ccnc2)C(C)C)nc2ncnn12 (configuration not stated)	ST2 IL33 inh 30%
CC(C)(C)C1CCc2onc(C(=O)NC3CCCCC3)c2C1 (configuration not stated)	none
CCC(C)NC(=O)c1cn(CC)c2ccc(S(=O)(=O)N3CCC(C)CC3)cc2c1=O (configuration not stated)	none
CN(CCNC(=O)C1CCCN1c1nnc(N2CCCC2=O)s1)C1CCCCC1 (configuration not stated)	none
CCc1ccc(NC(=O)c2noc3c2CC(C(C)(C)C)CC3)cc1 (configuration not stated)	ST2 IL33 inh 53%
N#C/C(=C\c1ccc(Cl)cc1)c1nc(C2CC2)cs1	ST2 IL33 inh 66.0%
CCOc1ccc(S(=O)(=O)N=C2C=C(Nc3ccc(OC)cc3)C(=O)c3ccccc32)cc1	ST2 IL33 inh 93.0%
Cc1ccc(C)c(-c2csc(NC(=O)CN3C(=O)CCC3=O)n2)c1	none
O=C(CSc1ncccn1)Nc1nc(-c2ccccc2)cs1	none
COc1ccc(CN2CCC(N3CCCC(C)C3)CC2)cc1 (configuration not stated)	none
CCOc1ccc(/C=c2\sc3n(c2=O)CN(c2cccc(C(C)=O)c2)CN=3)cc1	ST2 IL33 inh 31%
COC(=O)[C@@H]1Cc2c([nH]c3ccccc23)[C@H]2C[C@@H](NC(C)C)C[C@@H](c3ccccc3)N21	none
CCC1Oc2ccccc2N(CC(=O)NCCCN(CC)CC)C1=O (configuration not stated)	none
N#Cc1nc(COc2ccc(Br)cc2)oc1N1CCCCC1	ST2 IL33 inh 64%
COc1ccc(C(=O)CSc2nnc(C(O)c3ccccc3)n2-c2ccccc2)cc1 (configuration not stated)	none
O=C(CSc1ncnc2sc3c(c12)CCC3)Nc1ccccc1F	none
O=C(c1cc([N+](=O)[O-])ccc1Cl)n1nnc2ccccc21	none
CCC=CCC1=C(CCCCC(CCC(=O)O)OC(C)=O)CCC1=O (configuration not stated)	none
O=C(c1ccccc1)N1CCCCC1	none
COc1ccc(Nc2ncnc(N)c2[N+](=O)[O-])cc1OC	none
COc1ccc(S(=O)(=O)N2CCN(C(=O)c3cccc([N+](=O)[O-])c3)CC2)cc1	none
CNc1ccccc1[N+](=O)[O-]	none
COc1cc(Br)cc(/C=C2\Sc3ccccc3C2=O)c1O	ST2 IL33 inh 60.0%
Cc1ccc(C(=O)N2CCN(C(=O)c3ccccc3)C2c2ccc(N(C)C)cc2)cc1 (configuration not stated)	none
O=C(c1ccccc1[N+](=O)[O-])N1CCCCC1	none
CC1CCCN(CCCNS(=O)(=O)c2cccc3nonc23)C1 (configuration not stated)	none
NC(=O)CSc1nnc2c(n1)[nH]c1ccccc12	none
N#CC(c1ccccc1)C(C#N)c1ccccc1 (configuration not stated)	none
O=C(CN1CCN(Cc2ccc(F)cc2)C1=O)NCc1ccc(Cl)cc1	none
COc1ccc(-n2c(C)c([N+](=O)[O-])c3ccc(O)cc32)cc1	none
Cc1cnc(N)c(-c2cccc(C(=O)O)c2)c1	none

Compound activity as filed in PubChem.
